Measured values taken from PubChem BioAssay AID504941 (Broad Institute, 2011).
Among all 1,200 compounds or so, about 170 (14%) were called active. The rule behind the calls is not given here. Not all results are given here. Potency and affinity values are given separately.

Assay: twin-arginine translocation blockade, bacterial reporter – cherry-pick, set 2, plate reader, dose response (AID 504941)
Settings: E. coli Tat transport reporter; series mostly up to 38 µM

outcome, inactive:
O=C(Nc1nc2c(s1)CCCC2)c1cccc(S(=O)(=O)N2CCCc3ccccc32)c1
O=C(CCSc1ccccc1)NCC1CCCO1 (stereo unspecified)
CN(C(=O)c1cc2sccc2n1C)C1CCCCC1
O=C(C1CCCO1)N1CCN(c2c3c(nc4cc(-c5ccc(F)cc5)nn24)CCC3)CC1 (stereo unspecified)
CCOc1ccc(Br)cc1CNCCN1CCOCC1
O=C(c1ccc2nc[nH]c2c1)N1CCN(c2ncc(C(F)(F)F)cc2Cl)CC1
Cn1c(SCC(=O)NCc2cccs2)nnc1-c1ccc(S(=O)(=O)N2CCCC2)cc1
CN(C)S(=O)(=O)c1cccc(NC(=O)C2CCN(S(=O)(=O)c3cccs3)CC2)c1
O=C(Cn1cc2c(n1)CCCCC2)N1CCc2ccccc2C1
CC(/C=N/NC(=O)c1n[nH]c2c1CCC2)=C\c1ccccc1
CCC(CO)NC(=O)c1cccc(S(=O)(=O)N2c3ccccc3CC2C)c1 (stereo unspecified)
CC(C)S(=O)(=O)C1=NSC2=NC(=O)/C(=C\c3ccc(-c4cccc(C(=O)O)c4)o3)C(=N)N21
O=C(Nc1cc(N2CCOCC2)ncn1)c1ccccc1
O=C(O)c1ccc(NC2=C(N3CCOCC3)C(=O)c3ccccc3C2=O)cc1
O=C(COC(=O)Cn1cnc2ccccc2c1=O)NCC12CC3CC(CC(C3)C1)C2
CC(=O)NC1=NN(C(C)=O)C2(S1)C(=O)N(C(C)C)c1ccc(C)cc12 (stereo unspecified)
Cc1cc(-c2c(C)[nH]n(-c3ccc(Cl)cc3)c2=O)n(-c2ccc(Cl)cc2)n1
COC(=O)COc1cc2ccccc2cc1C(=O)Nc1ccccc1
O=[N+]([O-])c1cccc(COc2cccc(CN3CCCCC3)c2)c1
CS(=O)(=O)N1CCN(C(=O)c2cccnc2)CC1
CC1(C)CC(=O)C=C(NCCN2CCN(C(=O)Nc3ccccc3)CC2)C1
CC(C)(C)NC(=O)C[C@H]1C[C@H](C(=O)N2CCOCC2)[C@@]2(CCC3CCCC3)c3[nH]c4cc(-c5ccco5)ccc4c3CCN2C1=O
O=C(NCc1cccc(Cl)c1)c1cnn2c1NC(c1ccco1)CC2C(F)(F)F (stereo unspecified)
O=C(CSc1nc2ccccc2c(=O)[nH]1)N1CCN(c2ccccc2F)CC1
CC1Cc2cc(/C(O)=C3/C(=O)C(=O)N(Cc4ccco4)C3c3cccs3)ccc2O1 (stereo unspecified)
CC(C)c1ccc(OCC(=O)NC2=NCCS2)cc1
O=C(CNc1ccc(Cl)cc1)c1ccc(Br)cc1
CCCCOC(=O)C1=C(C)NC(=O)NC1c1ccc2c(c1)OCO2 (stereo unspecified)
CCN1CCCC1CNC(=O)C(=O)NC(C)C (stereo unspecified)
COc1cc(CNCc2ccccn2)ccc1OCc1c(Cl)cccc1Cl
Cc1c(NC(=O)Nc2ccccc2)cccc1[N+](=O)[O-]
CC1CN(S(=O)(=O)c2ccc(C(=O)Nc3ccccc3F)cc2)CC(C)O1 (stereo unspecified)
Clc1ccc(C2[C@H]3CN(Cc4cccnc4)[C@H](c4ccccc4)C34CC2(c2ccccc2)C4)cn1 (stereo partly specified)
Cc1ccc(NC(=O)CCCc2nc3ccccc3s2)c(O)c1
Cc1cnc(C(=O)OCC(=O)Nc2sc3c(c2C#N)CCC3)cn1
N#Cc1cn(CC(=O)N2CCCc3ccccc32)c2ccccc12
COc1cc(S(=O)(=O)Nc2cc(C)cc(C)c2)ccc1F
COc1ccc(OC2OC3COC(c4ccco4)OC3C(O)C2NC(C)=O)cc1 (stereo unspecified)
Cc1ccc(C(=O)CN2/C(=C(\O)c3ccccc3)C(=O)c3ccccc3S2(=O)=O)c(C)c1
CC(=O)c1c(C)[nH]c(C(=O)Nc2ccccc2N2CCOCC2)c1C
COc1cccc(C(=O)NCCS(=O)(=O)NCc2ccccn2)c1
Clc1ccccc1-c1nn2c(-c3ccncc3)nnc2s1
O=C(O)CN1C(=O)CC(Cc2ccc(Cl)cc2)C1=O (stereo unspecified)
Cc1c(N2C(=O)c3cccc4cccc(c34)C2=O)c(=O)n(-c2ccccc2)n1C
CCOC(=O)c1c2c3c(c(Cl)ccc3[nH]c1=O)C(=O)c1ccccc1-2
CCOC(=O)c1ccccc1-n1nnnc1C
CCCCN1CC(COCc2ccccc2)Oc2cccc(N3CCCC3)c2S1(=O)=O (stereo unspecified)
CC(=O)Nc1cccc(Oc2nc(C(F)(F)F)nc3ccccc23)c1
COc1ccc(NS(=O)(=O)c2cc(NC(=O)CCc3ccc(OC)c(OC)c3)ccc2N2CCOCC2)cc1
O=C(CNC1CCCCC1)Nc1cc(S(=O)(=O)N2CCOCC2)ccc1Cl
O=C(CNC1CCCCCC1)Nc1ccccc1N1CCCCC1
COC(c1ccccc1)c1nnc(CCC(=O)N(C)C(C2CC2)C2CC2)o1 (stereo unspecified)
CCOC(=O)C1(Cc2cccc(F)c2)CCN(C2CCOCC2)CC1
C(=N\n1cncn1)/c1ccc(N2CCOCC2)cc1
COc1ccc(/C=N/Nc2ccccn2)cc1O
CC(NC(=O)c1ccc([N+](=O)[O-])cc1[N+](=O)[O-])c1ccc(-c2ccccc2)cc1 (stereo unspecified)
CCOc1ccc(NC(=O)c2ccc(NC(=O)COC(=O)Cc3ccc(OC)cc3)cc2)cc1
Cc1ccc(-n2nnnc2SCC(=O)Nc2ccc3c(c2)OCCO3)cc1C
COC(=O)c1ccc(OC(=O)c2nn(C)cc2Cl)c(OC)c1
Cn1ncc(Cl)c1C(=O)NCc1ccc(Cl)cc1
O=C(Cc1ccccc1Cl)c1ccccc1
CCN(Cc1ccccc1)S(=O)(=O)c1c[nH]c(C(=O)OC)c1
O=C(O)Cn1cc(C(=S)N2CCOCC2)c2ccccc21
CCCCc1ccc(N=N/C(C(=O)Nc2ccc(NC(C)=O)cc2OC)=C(/C)O)cc1
CC(=O)NC(Cc1ccc(F)c(F)c1)C(=O)NC1CCN(c2c(Cc3ccccc3)c(C)nc3ncnn23)CC1 (stereo unspecified)
O=C1CC(c2cc(-c3ccccc3)no2)C1
CNC(=O)CNC(=O)Nc1ccc(C)cc1
CCN(C[C@H]1N[C@@](Cc2ccccc2)(C(=O)OC)[C@H]2C(=O)N(C)C(=O)[C@@H]12)C(C)=O
Cn1cc(CN2CCC(CO)(CCCc3ccccc3)CC2)c(-c2ccccc2)n1
Cc1ccc(NC(=O)c2ccc(Oc3ncccn3)cc2)cc1
Cc1cc(=O)[nH]c(SCC(=O)NCc2ccc3c(c2)OCO3)n1
CC(C)C(=O)Nc1ccc(Nc2ccccc2)cc1
CCCCOc1ccc(NC(=O)c2cc(F)c(F)cc2Cl)cc1
O=C(Cn1nc(C(=O)O)c2ccccc2c1=O)NCc1ccco1
O=C(NCCc1ccccc1)c1n[nH]c2ccccc12
CCc1ccc(C(C(=O)NC2CCCC2)N(CCOC)C(=O)CCC(=O)Nc2cc(C)on2)cc1 (stereo unspecified)
Cc1nc(SCc2ccc(C(=O)O)cc2)c2c(C)c(C)sc2n1
CN(C)CCCNC(=O)C(=O)NCC1CCCO1 (stereo unspecified)
CCO[C@@H]1OC(C(=O)O)=C[C@H](C)[C@H]1CCCO
CC(=O)Oc1ccc(C(=O)Cc2ccccn2)c(O)c1
CC(C)[C@@H](C(=O)N1CCNCC1)n1cc(CCO)nn1
CCOC(=O)c1cnn(-c2cc(C)c3ccccc3n2)c1N
NS(=O)(=O)c1ccc(CCNc2nc(C(F)(F)F)nc3ccccc23)cc1
CCSC(=O)NC12CC3CC(CC(C3)C1)C2
Cc1ccc(C)n1-c1ccc(-c2ccnc(N)n2)cc1
O=[N+]([O-])c1cccc(N(CC(O)CN2CCCCC2)S(=O)(=O)c2ccccc2)c1 (stereo unspecified)
C#CC(C)(CC)NC(=O)c1cc2cccc(CC=C)c2oc1=O (stereo unspecified)
COc1ccc(S(=O)(=O)N2CCC(C(N)=O)CC2)cc1
CCOC(=O)c1c(NC(=O)CSc2n[nH]c(CNc3ccccc3)n2)sc(C)c1C
C=CCN1C=C2C(=O)C(C)(OC(=O)c3ccc(OC)cc3)C(=O)C(c3ccco3)=C2C=C1CCCC (stereo unspecified)
O=C(O)c1cccc(NC(=O)c2ccccc2)c1
CC(C)N(c1ccccc1)c1ccc(NC(=O)COC(=O)CCN2C(=O)c3cccc([N+](=O)[O-])c3C2=O)cc1
O=C(CSc1cn(CCNC(=O)c2c(F)cccc2F)c2ccccc12)NCC1CCCO1 (stereo unspecified)
O=C(CSc1ncnc2c1nnn2Cc1ccccc1F)NCC1CCCO1 (stereo unspecified)
Cc1ccccc1OCC(=O)Nc1ccc(S(=O)(=O)Nc2onc(C)c2C)cc1
O=C(/C=C/Nc1ccccc1Br)c1ccccn1
CC1(C)CC(NC(=O)c2ccc(-c3ccc([N+](=O)[O-])cc3)o2)CC(C)(C)N1
Cc1ccc(NC(=S)NC(=O)c2ccc(F)cc2)cc1S(=O)(=O)Nc1ccccc1Cl
C[C@H]1CN([C@@H](C)CO)C(=O)c2cccc(NS(=O)(=O)c3ccc(F)cc3)c2O[C@H]1CN(C)Cc1ccc(Cl)c(Cl)c1
COC(C(=O)Nc1ccnn1C1CCN(C(=O)c2ccc(C=O)cc2)CC1)c1ccccc1 (stereo unspecified)
Cc1ccc(NC(=O)c2cccs2)cc1S(=O)(=O)Nc1cccc(Cl)c1
Cc1ccccc1-n1c(SCC(=O)N2CCOCC2)nc(O)c(Cc2ccccc2)c1=O
COCCn1c(=NC(=O)c2ccc3c(c2)OCCO3)sc2cc(S(N)(=O)=O)ccc21
CN1CCc2c(sc3nc(SCC(=O)N4CCOCC4)nc(N)c23)C1
COC(=O)C1(S(=O)(=O)C2(C(=O)OC)CCCC2)CCCC1
Cc1ccc(NCc2nnc3n2CCCCC3)c(C)c1
